PubChem BioAssay AID1159580 (chemical genetic matrix, 2015)
Several values for one entry are separate records, joined by “and”; a condition that tells them apart may be missing. Identical values can stand only once. Among all 5,500 compounds or so, about 2,000 (36%) were called active. Not shown: some 18% with an inconclusive outcome. Rule as the data show it: active = normalized growth mostly below about 0.91 (no sharp cut-off); inconclusive = no clear call, values can overlap the other calls; inactive = mostly above about 0.92. Some of the results follow.

Assay: chemical genetic growth profiling, strain panel (AID 1159580);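 also: tested at 20 µM; growth read once vehicle control cultures reached saturation at 30 °C; 1 = growth at the plate median or of vehicle wells; lower values mean less growth of the strain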
Conditions: growth OD

Measured: normalized growth

CC(N=C(NC#N)Nc1ccncc1)C(C)(C)C (stereo not drawn)
inactive: S. cerevisiae deletion strains, locus YJR043C, strain POL32, hits give low values 1.02 | S. cerevisiae deletion strains, locus YJR075W, strain HOC1, hits give low values 1.03 | S. cerevisiae deletion strains, locus YKL009W, strain mrt4, hits give low values 1.04 | S. cerevisiae deletion strains, locus YKL068W, hits give low values 1.01 | S. cerevisiae deletion strains, locus YKL085W, strain MDH1 (second series), hits give low values 1.01 | S. cerevisiae deletion strains, locus YKL085W, strain MDH1, hits give low values 1.01 | S. cerevisiae deletion strains, locus YKL160W, strain elf1, hits give low values 0.97 | S. cerevisiae deletion strains, locus YKL190W, strain CNB1, hits give low values 1.01 | S. cerevisiae deletion strains, locus YKR001C, strain vps1, hits give low values 1.02 | S. cerevisiae deletion strains, locus YKR026C, strain gcn3, hits give low values 0.978 | S. cerevisiae deletion strains, locus YKR091W, strain srl3, hits give low values 0.993 | S. cerevisiae deletion strains, locus YLL001W, strain dnm1, hits give low values 0.956 | S. cerevisiae deletion strains, locus YLL026W, hits give low values 0.968 | S. cerevisiae deletion strains, locus YLL041C, strain sdh2, hits give low values 0.982 | S. cerevisiae deletion strains, locus YLR027C, strain aat2, hits give low values 0.967 | S. cerevisiae deletion strains, locus YLR039C, strain RIC1, hits give low values 1.02 | S. cerevisiae deletion strains, locus YLR058C, strain SHM2, hits give low values 1.01 | S. cerevisiae deletion strains, locus YLR102C, strain apc9, hits give low values 1.02 | S. cerevisiae deletion strains, locus YLR221C, strain rsa3, hits give low values 1.02 | S. cerevisiae deletion strains, locus YLR258W, strain gsy2, hits give low values 1.01 | S. cerevisiae deletion strains, locus YLR262C, strain YPT6 (second series), hits give low values 0.947 | S. cerevisiae deletion strains, locus YLR262C, strain YPT6, hits give low values 1.04 | S. cerevisiae deletion strains, locus YLR268W, strain sec22, hits give low values 1.06 | S. cerevisiae deletion strains, locus YLR320W, strain mms22, hits give low values 1.02 | S. cerevisiae deletion strains, locus YLR330W, strain CHS5, hits give low values 1.01 | S. cerevisiae deletion strains, locus YLR342W, strain FKS1 (second series), hits give low values 0.984 | S. cerevisiae deletion strains, locus YLR342W, strain FKS1, hits give low values 0.945 | S. cerevisiae deletion strains, locus YLR357W, strain rsc2, hits give low values 0.957 | S. cerevisiae deletion strains, locus YLR370C, strain arc18, hits give low values 0.972 | S. cerevisiae deletion strains, locus YLR371W, strain rom2, hits give low values 1.04 | S. cerevisiae deletion strains, locus YLR384C, strain iki3, hits give low values 0.968 | S. cerevisiae deletion strains, locus YLR418C, strain cdc73, hits give low values 1.04 | S. cerevisiae deletion strains, locus YML016C, strain PPZ1, hits give low values 1 | S. cerevisiae deletion strains, locus YML032C, strain rad52, hits give low values 1.03 | S. cerevisiae deletion strains, locus YML120C, strain ndi1, hits give low values 0.964 | S. cerevisiae deletion strains, locus YML124C, strain tub3, hits give low values 1.01 | S. cerevisiae deletion strains, locus YMR058W, strain fet3, hits give low values 0.978 | S. cerevisiae deletion strains, locus YMR078C, strain ctf18, hits give low values 1.02 | S. cerevisiae deletion strains, locus YMR125W, strain sto1, hits give low values 0.984 | S. cerevisiae deletion strains, locus YMR129W, hits give low values 0.981 | S. cerevisiae deletion strains, locus YMR205C, strain PFK2, hits give low values 0.984 | S. cerevisiae deletion strains, locus YMR223W, strain ubp8, hits give low values 0.994 | S. cerevisiae deletion strains, locus YMR231W, strain pep5, hits give low values 1 | S. cerevisiae deletion strains, locus YMR263W, strain SAP30, hits give low values 1.04 | S. cerevisiae deletion strains, locus YMR307W, strain GAS1, hits give low values 0.992 and 1.03 | S. cerevisiae deletion strains, locus YNL067W, strain RPL9B, hits give low values 1.04 | S. cerevisiae deletion strains, locus YNL071W, strain lat1, hits give low values 0.988 | S. cerevisiae deletion strains, locus YNL128W, strain TEP1, hits give low values 1.02 | S. cerevisiae deletion strains, locus YNL153C, strain GIM3, hits give low values 1.02 | S. cerevisiae deletion strains, locus YNL175C, strain NOP13, hits give low values 1 | S. cerevisiae deletion strains, locus YNL197C, strain WHI3, hits give low values 0.977 | S. cerevisiae deletion strains, locus YNL209W, strain ssb2, hits give low values 0.993 | S. cerevisiae deletion strains, locus YNL224C, strain SQS1, hits give low values 0.992 | S. cerevisiae deletion strains, locus YNL233W, strain BNI4, hits give low values 1.02 | S. cerevisiae deletion strains, locus YNL248C, strain rpa49, hits give low values 1.02 | S. cerevisiae deletion strains, locus YNL250W, strain rad50, hits give low values 1.01 | S. cerevisiae deletion strains, locus YNL271C, strain bni1, hits give low values 1.02 | S. cerevisiae deletion strains, locus YNL298W, strain CLA4, hits give low values 1.02 | S. cerevisiae deletion strains, locus YNL307C, strain MCK1, hits give low values 1.02 | S. cerevisiae deletion strains, locus YNL322C, strain KRE1 (second series), hits give low values 0.982 | S. cerevisiae deletion strains, locus YNL322C, strain KRE1, hits give low values 1.02 and 1 | S. cerevisiae deletion strains, locus YNR049C, strain mso1, hits give low values 0.986 | S. cerevisiae deletion strains, locus YNR052C, strain pop2, hits give low values 1.01 | S. cerevisiae deletion strains, locus YOL006C, strain TOP1, hits give low values 1.08 | S. cerevisiae deletion strains, locus YOL012C, strain htz1 1.52 | S. cerevisiae deletion strains, locus YOL147C, strain pex11, hits give low values 1.01 | S. cerevisiae deletion strains, locus YOR001W, strain rrp6, hits give low values 0.957 | S. cerevisiae deletion strains, locus YOR061W, strain CKA2, hits give low values 0.999 | S. cerevisiae deletion strains, locus YOR069W, strain VPS5, hits give low values 1.01 | S. cerevisiae deletion strains, locus YOR070C, strain gyp1, hits give low values 0.996 | S. cerevisiae deletion strains, locus YOR080W, strain dia2, hits give low values 0.963 | S. cerevisiae deletion strains, locus YOR083W, strain WHI5 (second series), hits give low values 0.984 | S. cerevisiae deletion strains, locus YOR083W, strain WHI5, hits give low values 0.956 | S. cerevisiae deletion strains, locus YOR106W, strain vam3, hits give low values 0.964 | S. cerevisiae deletion strains, locus YOR136W, strain idh2, hits give low values 1.01 | S. cerevisiae deletion strains, locus YOR144C, strain elg1, hits give low values 1.02 | S. cerevisiae deletion strains, locus YOR184W, strain ser1, hits give low values 1.03 | S. cerevisiae deletion strains, locus YOR265W, strain rbl2, hits give low values 0.98 | S. cerevisiae deletion strains, locus YOR270C, strain vph1, hits give low values 0.997 | S. cerevisiae deletion strains, locus YOR290C, strain snf2, hits give low values 1.01 | S. cerevisiae deletion strains, locus YOR316C, strain cot1, hits give low values 1.02 | S. cerevisiae deletion strains, locus YPL051W, strain arl3, hits give low values 0.985 | S. cerevisiae deletion strains, locus YPL055C, strain LGE1, hits give low values 1.03 | S. cerevisiae deletion strains, locus YPL078C, strain atp4, hits give low values 0.919 | S. cerevisiae deletion strains, locus YPL106C, strain sse1, hits give low values 0.945 | S. cerevisiae deletion strains, locus YPL240C, strain hsp82, hits give low values 0.972 | S. cerevisiae deletion strains, locus YPL241C, strain CIN2, hits give low values 1 | S. cerevisiae deletion strains, locus YPR119W, strain clb2, hits give low values 1.02 | S. cerevisiae deletion strains, locus YPR141C, strain kar3, hits give low values 1.01 | S. cerevisiae deletion strains, locus YPR163C, strain tif3, hits give low values 1.03 | S. cerevisiae deletion strains, locus YPR167C, strain met16, hits give low values 1.02 | S. cerevisiae deletion strains, strain wtn01, hits give low values 1.05 | S. cerevisiae strains, strain wild type, hits give low values 1.01
